Bioassay records from PubChem.
Rows were chosen to be rich in hits. Some 4.8% of all compounds tested hit in one or more screens of this group.
MPTP inh – blocks calcium-induced mitochondrial swelling. 360,000 compounds, 1.4% hits. inhibition, % at 10 µM. AID 602449. isolated mouse mitochondria, Ca2+ swelling absorbance, 30 min;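 active = inhibition of 50% or more, scaled per plate between neutral and stimulator controls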;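 note: 0% = DMSO wells given calcium and 100% = 1 mM EGTA wells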
Beta apoptosis – blocks beta cell apoptosis; INS-1E cytokine-induced death, ATP luminescence, 48 h; percent of positive-control rescue, neutral wells zero; protection from apoptosis, % (no concentration beside the values); 300,000 compounds, 0.8% hits;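 active = Every replicate reaches about 75%, or at least half do and their mean reaches it too, limit read from the data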;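 note: 0% = cytokine-treated negative control wells and 100% = positive control rescue; higher means more ATP so stronger rescue from cytokine killing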
Calb FLC – C. albicans growth modulation with fluconazole. C. albicans CaCi-2 (fluconazole-resistant clinical isolate) + fluconazole, Alamar Blue growth, 48 h. growth inhibition, % (no concentration beside the values). 300,000 compounds, 0.57% hits;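 active = growth inhibition above about 58% in most replicates, limit read from the data, passing the limit was not always enough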;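 note: all wells also contain fluconazole at 8 µg/ml as a sub-toxic cotreatment; 0% = median of DMSO wells and 100% = median of geldanamycin control wells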
CSC inhib – cancer stem cell inhibition | cancer stem cell-like cells viability, luminescence | inhibition, % at 7.5 µM | 300,000 compounds, 1.1% hits | AID 2717; in the data active = inhibition above about 75%; tested in HMLE shEcad cells
Mdm2 MdmX PPI – inhibitors of human Mdm2/MdmX interaction | O15151+Q00987 | SaOS-2 split-luciferase Mdm2/MdmX complementation, luminescence | inhibition, % at 8 µM | 330,000 compounds, 3% hits | AID 485346;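 active = inhibition of at least 50% at 8 µM in the primary screen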
Target sequence (O15151 whole entry, looked up): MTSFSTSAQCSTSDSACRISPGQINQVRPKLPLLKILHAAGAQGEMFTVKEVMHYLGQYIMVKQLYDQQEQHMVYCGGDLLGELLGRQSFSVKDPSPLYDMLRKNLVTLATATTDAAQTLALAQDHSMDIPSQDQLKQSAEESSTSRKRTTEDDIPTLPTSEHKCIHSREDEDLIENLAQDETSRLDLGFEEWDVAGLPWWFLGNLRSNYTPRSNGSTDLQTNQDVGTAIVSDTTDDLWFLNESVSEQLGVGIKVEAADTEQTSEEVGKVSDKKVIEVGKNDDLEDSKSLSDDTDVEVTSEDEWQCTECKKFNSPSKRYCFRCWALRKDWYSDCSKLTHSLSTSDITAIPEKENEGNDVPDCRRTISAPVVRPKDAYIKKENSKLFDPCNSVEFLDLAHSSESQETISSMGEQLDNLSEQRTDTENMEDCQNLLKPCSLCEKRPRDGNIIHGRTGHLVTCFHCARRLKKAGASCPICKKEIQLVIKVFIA
Target sequence (Q00987 whole entry, looked up): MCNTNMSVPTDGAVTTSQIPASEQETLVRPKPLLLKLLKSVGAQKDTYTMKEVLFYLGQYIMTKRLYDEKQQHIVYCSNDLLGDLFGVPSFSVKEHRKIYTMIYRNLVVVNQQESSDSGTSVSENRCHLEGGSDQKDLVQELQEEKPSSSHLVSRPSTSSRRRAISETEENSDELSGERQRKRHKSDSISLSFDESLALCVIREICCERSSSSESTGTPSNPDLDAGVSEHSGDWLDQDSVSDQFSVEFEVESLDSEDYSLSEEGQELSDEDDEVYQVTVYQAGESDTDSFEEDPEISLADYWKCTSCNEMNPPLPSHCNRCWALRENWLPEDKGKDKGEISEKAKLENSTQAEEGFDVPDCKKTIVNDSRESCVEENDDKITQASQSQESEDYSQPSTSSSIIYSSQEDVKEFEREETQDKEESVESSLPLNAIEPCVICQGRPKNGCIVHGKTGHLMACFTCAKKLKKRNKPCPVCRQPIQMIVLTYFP
Mdm2 MdmX conf – human Mdm2/MdmX binding inhibition, confirmed | shares compounds with Mdm2 MdmX PPI | inhibition, % at 8 µM | AID 489028 | luminescent assay | 10,000 compounds, 55% hits; in the data active = inhibition above about 40%
Full FLuc ctr – full-length luciferase inhibition in Mdm2/MdmX counter-screen; shares compounds with Mdm2 MdmX PPI; SaOS-2 full-length luciferase counterscreen, luminescence; inhibition, % at 8 µM; 6,200 compounds, 77% hits;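 active = mean inhibition at 8 µM reaching about 37%, which flags the compound as non-specific, limit read from the data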;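 note: p53-null SaOS-2 cells with luciferase driven by a doxycycline-inducible promoter; compound on cells about two nights before reading with doxycycline added after day one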
* marks the source's active call; other numbers are inactive results; u = inconclusive; x = not tested or not shown.

SMILES | MPTP inh | Beta apoptosis | Calb FLC | CSC inhib | Mdm2 MdmX PPI | Mdm2 MdmX conf | Full FLuc ctr
Cc1nc(NC2=NCN(Cc3cccnc3)CN2)nc2ccccc12 | 4 | x | x | x | x | x | x
CN1C(=O)c2cccc3c(S(=O)(=O)NCc4ccco4)ccc1c23 | 1 | 6 | 38 | -1 | 21 | x | x
COc1cc(NC(=O)c2cccc3c2C(=O)N(C2CCCCC2)C3)cc(OC)c1OC | 0 | 8 | 33 | 8 | 78* | 43* | 61*
c1ccc(OC2CCCCC2N2CCOCC2)cc1 (stereo unspecified) | 0 | x | x | x | x | x | x
COC(=O)[C@@]12C[C@@H](CC(=O)NCc3cccc4ccccc34)C(=O)N(Cc3ccccc3)C1=CCC(C)(C)C2 | -1 | x | x | x | x | x | x
Cc1cccc(NC(=O)c2nc[nH]c2C(=O)N[C@H](C)c2ccccc2)c1 | 0 | 2 | x | u | 57* | 38 | 50*
O=C(NCCN1CCCCC1)Nc1cccc(F)c1 | 0 | -6 | 0 | 8 | 6 | x | x
COc1cc(OC)c2c(-c3cccc(-c4ccc(C(F)(F)F)cc4)c3)cc(=O)oc2c1 | 1 | x | x | x | 44 | x | x
Cc1cccc(NS(=O)(=O)c2ccc(NC(=O)CN(c3cc([N+](=O)[O-])ccc3C)S(C)(=O)=O)cc2)c1 | -2 | 111* | 8 | 96* | 55* | 49* | 52*
COc1ccc(/C=C/c2c([N+](=O)[O-])c(=O)n(C)c(=O)n2C)cc1OC | 1 | -8 | -1 | -16 | 14 | x | x
Cc1cc(C)c2oc(-c3ccc(C)c(NC(=S)NC(=O)c4cccs4)c3)nc2c1 | 4 | -3 | -2 | x | 77* | 0 | x
COC(=O)c1c(NC(=O)c2ccccc2N(C)S(=O)(=O)c2ccccc2)sc2c1CCCC2 | 0 | x | -4 | x | x | x | x
Cc1ccc(Nc2nc(NCCO)c3ccccc3n2)cc1C | 17 | x | -2 | x | 55* | 25 | x
CCCCN1C(=N)N([C@@H](CCC)CN2CCC[C@H]2CN2C(N)=NC[C@H]2C(C)C)C[C@H]1[C@H](C)CC | -1 | x | x | x | 6 | x | x
CC1CCc2c(sc3nc(C(C)(C)C)nc(N4CCN(C(=O)CCl)CC4)c23)C1 (stereo unspecified) | 0 | 98* | 31 | 63 | 98* | 36 | 35
Cc1ccc2oc(=O)c3cc(C(=O)NCCCN4CC(C)CC(C)C4)sc3c2c1 (stereo unspecified) | 1 | 6 | -5 | 11 | 50* | 17 | x
CCCc1nc(SCC(=O)N2c3ccccc3CC2C)c2c(C)c(C)sc2n1 (stereo unspecified) | 2 | 2 | -13 | 19 | 66* | 26 | x
CN(C(=O)Cn1cnc2sccc2c1=O)C1CCCCC1 | 7 | -5 | x | 2 | -16 | x | x
O=C1C(=O)N(c2nccs2)C(c2ccccc2F)/C1=C(\O)c1ccc2c(c1)OCCO2 (stereo unspecified) | -1 | -7 | -2 | 24 | 71* | 68* | 37*
CCCCCCN(C(=O)CCCCCN1C(=O)NC(c2cccc([N+](=O)[O-])c2)C(C(=O)OCc2ccccc2)=C1C)C(C(=O)NCCCC)c1ccc(OCC(=O)OC)c(C(=O)OC)c1 (stereo unspecified) | x | 0 | 1 | -43 | 85* | -14 | x
C/C(=N\NC(=O)c1ccc(F)cc1)c1ccccn1 | 0 | 111* | -10 | 104* | 97* | 60* | 58*
COc1ccccc1-c1cn(CC[C@@H]2CC[C@H](NC(=O)C3CCC3)[C@@H](CO)O2)nn1 | 0 | x | x | x | x | x | x
O=C(NCCCN1CCCCCC1)c1cc2c(=O)oc3ccccc3c2s1 | -1 | -8 | -11 | -21 | 27 | x | x
COc1ccccc1CNC(=O)c1ccc2c(=O)n3c(nc2c1)CCCCC3 | 1 | 1 | 7 | x | 32 | x | x
COc1ccc(C(C(=O)Nc2ccc3c(c2)OCCO3)n2c(=O)c(-c3ccco3)nc3ccccc32)cc1 (stereo unspecified) | 0 | x | x | x | x | x | x
SMILES | MPTP inh | Beta apoptosis | Calb FLC | CSC inhib | Mdm2 MdmX PPI | Mdm2 MdmX conf | Full FLuc ctr
COc1cc(OC)c(C(=O)O/N=C(\N)c2cccc(C)c2)cc1OC | 0 | -2 | 3 | -2 | 79* | 47* | 100*
O=C1NC(=Nc2cccnc2)S/C1=C/c1ccc(F)cc1 | 5 | -1 | 5 | 55 | 51* | 20 | x
COc1ccccc1CNC(=O)Nc1nc(C(N)Cc2ccc(Cl)cc2)cs1 (stereo unspecified) | 2 | x | x | x | x | x | x
Cc1cc(NO)c(C(C)C)cc1N=O | 4 | 0 | 11 | 2 | 60* | 36 | x
Cn1nnnc1Sc1ncnc2scc(-c3cccc(F)c3)c12 | -2 | 5 | x | -2 | 98* | 99* | 53*
Cc1ccc(F)c(S(=O)(=O)NC(=O)C2(C)CCN2C(=O)c2cccc3ccccc23)c1 (stereo unspecified) | 1 | x | x | x | x | x | x
CC(OC(=O)c1ccc2ccccc2c1)C(=O)N(C)Cc1ccccc1 (stereo unspecified) | 1 | -10 | x | 7 | 31 | x | x
CCCCN(C(=O)CCCc1nc2ccccc2s1)c1c(N)n(CCCC)c(=O)[nH]c1=O | 2 | -5 | -5 | 3 | 24 | x | x
Oc1[nH]c2ccccc2c1N=NC(=S)N1CCOCC1 | 2 | 83* | -10 | 35 | 97* | 88* | 21
COc1ccc(-c2nc3c(c(SCC(=O)N4CCOCC4)n2)Cc2c(CO)cnc(C)c2O3)cc1 | 0 | 3 | 14 | 8 | 58* | 28 | x
CN(C)C(=O)c1ccc(Cc2cn(C)c3ccccc23)nc1 | 0 | x | x | x | x | x | x
Cc1nc(NCc2ccco2)c2c(C)c(C)sc2n1 | 24 | 28 | 5 | 98* | 100* | 96* | 54*
Cc1ccc(-c2ccc(/C=C3\C(=O)ON=C3c3ccccc3)o2)c([N+](=O)[O-])c1 | -4 | 92* | -8 | 5 | 82* | 1 | x
N#Cc1ccc(-c2nc3ccc(Br)cc3c(=O)n2O)cc1 | 1 | 8 | -5 | 21 | 18 | x | x
Cn1c(C(=O)NCC2CCCO2)cc2c(=O)n(C)c3ccccc3c21 (stereo unspecified) | -2 | 1 | 3 | 4 | 0 | x | x
O=C(COC(=O)C(O)c1ccccc1)NC12CC3CC(CC(C3)C1)C2 (stereo unspecified) | 0 | 2 | 5 | x | 5 | x | x
COc1ccc(-c2cc(C(=O)N3CCN(c4cccc(C)c4C)CC3)c3ccccc3n2)cc1OC | -1 | 0 | -3 | 15 | 75* | 18 | x
CCCOc1ccc(CCCN=C(N)N)cc1Cl | 2 | -5 | 1 | 50 | 52* | 19 | x
Cn1c(=O)n(CCc2ccccc2)c(=O)c2c1nc1n2CCCN1CCc1ccccc1 | 1 | 10 | -1 | 41 | 65* | -4 | x
COc1ccc(-c2cc(C#N)nc(Cl)n2)cc1 | 3 | -6 | -6 | 25 | 68* | 34 | 38*
COC(=O)C1=C(CN2CCCc3ccccc32)NC(=O)NC1c1ccc(F)cc1 (stereo unspecified) | 0 | -4 | 0 | -1 | 70* | 72* | 38*
CCc1cc2c(nc1CC)CCN(CC/C(C)=N/OC[C@H]1O[C@H](c3ccccc3)C=C[C@@H]1Oc1ccc(OC)cc1)C2 | x | x | 2 | x | 54* | 41* | 65*
COc1cc2c(O)c3c(c(-c4ccc5c(c4)OCO5)c2cc1OC)C(=O)OC3 | 4 | 54 | 82* | 91* | 73* | 72* | 26
